# Assay results: PMC10726135, “HNF4α isoforms regulate the circadian balance between carbohydrate and lipid metabolism in the liver”
# Over roughly 18,000 sequences, “log2 normalized intensity” has its median near 0.36; the highest 2% begin near 7.3. For the sample, the highest values were picked, then their nearest neighbours and some sequences at random.
# Biological target: T1, HNF4alpha8 (COS-7 nuclear extract) (Homo sapiens, UniProt P41235-5 1-452)
# T1 sequence: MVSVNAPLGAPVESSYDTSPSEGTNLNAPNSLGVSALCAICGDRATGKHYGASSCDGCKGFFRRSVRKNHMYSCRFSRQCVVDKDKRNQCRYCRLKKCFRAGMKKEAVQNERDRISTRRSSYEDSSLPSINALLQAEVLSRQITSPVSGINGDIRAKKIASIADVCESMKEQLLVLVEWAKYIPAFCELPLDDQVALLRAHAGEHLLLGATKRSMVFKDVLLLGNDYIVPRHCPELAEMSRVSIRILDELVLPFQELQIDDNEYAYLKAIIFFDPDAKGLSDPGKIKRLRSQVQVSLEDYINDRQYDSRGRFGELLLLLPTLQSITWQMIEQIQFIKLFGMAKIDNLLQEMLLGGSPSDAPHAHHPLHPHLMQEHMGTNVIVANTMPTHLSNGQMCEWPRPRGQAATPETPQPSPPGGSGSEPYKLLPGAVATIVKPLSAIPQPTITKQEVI
# Assay: protein-binding microarray; COS-7 nuclear extract on double-stranded Agilent 4x180k PBM; binding buffer, salt, pH and temperature not given in the material; high values mean tight binding
# Settings: chain copies: 2; label: 3' end of strand 1 on the slide; dsDNA, one strand shown
# How it was run: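 Nuclear extracts came from COS-7 cells transiently transfected by CaPO4 with a human HNF4α isoform expression vector. They were applied to a custom Agilent SurePrint G3 4x180k array of ~60-nt oligonucleotides, made double-stranded, with ~44,000 test sequences spotted in quadruplicate. Bound HNF4α was imaged at 2-µm resolution on an Agilent G2565CA scanner. Binding signal was taken as background-corrected, normalized gProcessedSignal from Agilent software.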
row,Sequence,binding signal
1,ATGCTATCTCCCAGTTCTTTTGACCTTTGCGCCTAGGGAGATTAGAGTATCGGTCGA,8.5 log2 normalized intensity
2,CACGTGCAAAGTACAAAGTACAGAGATGGCGCCTAGGGAGATTAGAGTATCGGTCGA,3.78 log2 normalized intensity
3,ACCTTTGACCCTTCTCTGGGAGAAAGGGAGGCCTAGGGAGATTAGAGTATCGGTCGA,3.86 log2 normalized intensity
4,CTAGTTAAGTCACTGGGCTGATGACCTTTGGCCTAGGGAGATTAGAGTATCGGTCGA,6.81 log2 normalized intensity
5,CCTTTTATTTTCTTATCTGCCTAGGCATTTGCCTAGGGAGATTAGAGTATCGGTCGA,1.58 log2 normalized intensity
6,GGCCAGGTGGGCTGCTCCCAGTGCCCTTTGGCCTAGGGAGATTAGAGTATCGGTCGA,4.47 log2 normalized intensity
7,AACGGTTCAAAGGACAGACTTTGGACCTGGGCCTAGGGAGATTAGAGTATCGGTCGA,7.98 log2 normalized intensity
8,TGTGCTGCCCCCGATAGCACTATTAGTCTTGCCTAGGGAGATTAGAGTATCGGTCGA,3.06 log2 normalized intensity
9,CCCCCGCAACTATTTATGAGTCTTGGGAATGCCTAGGGAGATTAGAGTATCGGTCGA,0.709 log2 normalized intensity
10,AGGTCATGCATAGAAGTATGTCTGGGATTTGCCTAGGGAGATTAGAGTATCGGTCGA,0.935 log2 normalized intensity
11,AATGATGATGACTTTTGACCCCAGGGGAAAGCCTAGGGAGATTAGAGTATCGGTCGA,6.38 log2 normalized intensity
12,TGATAAAGGGGGCAAAGGGCATGGGCAGCTGCCTAGGGAGATTAGAGTATCGGTCGA,4.41 log2 normalized intensity
13,AGGGCAAAGGTCACCAGCTAAGCTGTTACTGCCTAGGGAGATTAGAGTATCGGTCGA,5.83 log2 normalized intensity
14,TGTGGTAATAAGTTGGTGGACGCTGGGGAAGCCTAGGGAGATTAGAGTATCGGTCGA,0.488 log2 normalized intensity
15,AATACTCTGAGTAAACACAGACTTTGGAATGCCTAGGGAGATTAGAGTATCGGTCGA,4.55 log2 normalized intensity
16,CCCTTGGAATGTGACCTTAGACCCCTGAATGCCTAGGGAGATTAGAGTATCGGTCGA,6.49 log2 normalized intensity
17,TCCAGTGGACATTGGCCCTTTGACCTTTAAGCCTAGGGAGATTAGAGTATCGGTCGA,8.05 log2 normalized intensity
18,CCATTTATAAGAAACTGCTCCTGCTTGGGAGCCTAGGGAGATTAGAGTATCGGTCGA,-0.881 log2 normalized intensity
19,CCTGCACACCTGCCTTTGATCAGGGACCTTGCCTAGGGAGATTAGAGTATCGGTCGA,1.97 log2 normalized intensity
20,TGAGCACATTCTTCAATATCAGTGGCACTCGCCTAGGGAGATTAGAGTATCGGTCGA,0.295 log2 normalized intensity
21,CCTGCAAGGACAAAGGTCATGTTTTCAAACGCCTAGGGAGATTAGAGTATCGGTCGA,6.34 log2 normalized intensity
22,TATTTAGACTCAGCATGTCTTCTGACCTTTGCCTAGGGAGATTAGAGTATCGGTCGA,7.33 log2 normalized intensity

row,Sequence,binding signal
1,AGCAATCATATATGCATTTGTCTCAGGTGGGCCTAGGGAGATTAGAGTATCGGTCGA,1.26 log2 normalized intensity
2,AAGATCATTCCAGGAATGTTCAAGAAGTTCGCCTAGGGAGATTAGAGTATCGGTCGA,0.0918 log2 normalized intensity
3,GGAATCTTGCCCTGTCGCCCAGGCTGGAATGCCTAGGGAGATTAGAGTATCGGTCGA,1.58 log2 normalized intensity
4,TGGTTTTCCAATCTGGTGAAAGATGATGAGGCCTAGGGAGATTAGAGTATCGGTCGA,0.365 log2 normalized intensity
5,AGGGTCTTTGCAACTGTGTGTGGCCTGCACGCCTAGGGAGATTAGAGTATCGGTCGA,1.53 log2 normalized intensity
6,AATTCTTAAGCCAAAGTCCAAGTTGGTGAGGCCTAGGGAGATTAGAGTATCGGTCGA,3.81 log2 normalized intensity
7,TCAAGCTCAATGCAACCAGTTGGTGGGTCAGCCTAGGGAGATTAGAGTATCGGTCGA,1.44 log2 normalized intensity
8,GTTATCACAGGCTTGGAATGTTTCTGTATCGCCTAGGGAGATTAGAGTATCGGTCGA,0.74 log2 normalized intensity
9,CAAAAATGATACCCCAGAGTACAGCACTTTGCCTAGGGAGATTAGAGTATCGGTCGA,1.2 log2 normalized intensity
10,AGGGACTTTGATCTTCTTACCCCTTTGCTGGCCTAGGGAGATTAGAGTATCGGTCGA,3.3 log2 normalized intensity
11,CTGGCTTTCATTCCACTGACTTGCAACCTTGCCTAGGGAGATTAGAGTATCGGTCGA,1.09 log2 normalized intensity
12,ATGTGGTATTAACATGTAAATATGACCTTTGCCTAGGGAGATTAGAGTATCGGTCGA,8.01 log2 normalized intensity
13,TAGGTTTGTGAGTCCAAAGGTCAGCCGGGGGCCTAGGGAGATTAGAGTATCGGTCGA,8.36 log2 normalized intensity
14,TGTCACACTGGCCTTTGCCCTCGCTGGCGGGCCTAGGGAGATTAGAGTATCGGTCGA,5.25 log2 normalized intensity
15,CTCTTTAGGCTGGACTCTGACCCATTCCTTGCCTAGGGAGATTAGAGTATCGGTCGA,5.82 log2 normalized intensity
16,ATTGTGATTCCTGTGATACCTTCTTTGCCTGCCTAGGGAGATTAGAGTATCGGTCGA,0.781 log2 normalized intensity
17,ACTGTAACCTTTGCCCCCCTGGGCTCAAGCGCCTAGGGAGATTAGAGTATCGGTCGA,6.27 log2 normalized intensity
18,ACCAAAACCAAGATAGTGACGGAGGTGACCGCCTAGGGAGATTAGAGTATCGGTCGA,1.88 log2 normalized intensity
19,CCCTTTGACCTCTGCTTCCTGCTACAGAGCGCCTAGGGAGATTAGAGTATCGGTCGA,2.76 log2 normalized intensity
20,TTTGCCAAAGCATAGCAAGAGTGACCTTTGGCCTAGGGAGATTAGAGTATCGGTCGA,7.18 log2 normalized intensity
21,TATTCCTTGTCCTTGACCCTTCCTCCCATTGCCTAGGGAGATTAGAGTATCGGTCGA,4.01 log2 normalized intensity
22,TTCCTGGCCTCTCTGCAAATTTGCCTTGTCGCCTAGGGAGATTAGAGTATCGGTCGA,0.448 log2 normalized intensity

row,Sequence,binding signal
1,CCCCCTGTGATTACTTCCACTCTTGCAGATGCCTAGGGAGATTAGAGTATCGGTCGA,0.911 log2 normalized intensity
2,TTGACCTTTATACCTGTACGTTACTCTGTAGCCTAGGGAGATTAGAGTATCGGTCGA,4.37 log2 normalized intensity
3,CAAAAGTTCAAACTTTATTTGATGATGAAGGCCTAGGGAGATTAGAGTATCGGTCGA,0.503 log2 normalized intensity
4,CTGGTTCTGCAAGGCAACTGACCTTTGGATGCCTAGGGAGATTAGAGTATCGGTCGA,8.71 log2 normalized intensity
5,AATGCGCAGAATTTCTTTTAATGTGTGCTTGCCTAGGGAGATTAGAGTATCGGTCGA,0.136 log2 normalized intensity
6,TCTGCTGTACATATTTGCCAAGTGATAAGGGCCTAGGGAGATTAGAGTATCGGTCGA,1.01 log2 normalized intensity
7,GTCTAGCGCAAATGATCAAAGGTTGGTTTTGCCTAGGGAGATTAGAGTATCGGTCGA,4.43 log2 normalized intensity
8,CCTCCAGCTACTCACTCTTCCCAAATAGGTGCCTAGGGAGATTAGAGTATCGGTCGA,-0.273 log2 normalized intensity
9,TCCACAGTCAAGGCCAAAGGTTAAAAATAAGCCTAGGGAGATTAGAGTATCGGTCGA,4.8 log2 normalized intensity
10,CAGAAGCAATCACAAGGAATGCCCTTATCTGCCTAGGGAGATTAGAGTATCGGTCGA,2.11 log2 normalized intensity
11,GAATCAATGCCTGATTCCAAAGTCCACTTTGCCTAGGGAGATTAGAGTATCGGTCGA,7.71 log2 normalized intensity
12,CCTTTGGACTGTGACCCCACCTCTCAGACAGCCTAGGGAGATTAGAGTATCGGTCGA,5.4 log2 normalized intensity
13,CACAAATTGGAGAGCATCTTGGACTTGGGAGCCTAGGGAGATTAGAGTATCGGTCGA,3.16 log2 normalized intensity
14,AAGTATCTCGGTCAAACCTTTGACCCTTTAGCCTAGGGAGATTAGAGTATCGGTCGA,6.9 log2 normalized intensity
15,TCTTAGGAAAGAACAGGTCAAAGGTCAGTTGCCTAGGGAGATTAGAGTATCGGTCGA,9.61 log2 normalized intensity
16,TTCTTTTTGAAGCAAAGCCTTTGAGCAGATGCCTAGGGAGATTAGAGTATCGGTCGA,0.807 log2 normalized intensity
17,GAGGCTGAAGTGAAGTTACAAAGGTCACACGCCTAGGGAGATTAGAGTATCGGTCGA,6.46 log2 normalized intensity
18,GATGCTAGGTTTGTGAGTCCAAAGGTCAGCGCCTAGGGAGATTAGAGTATCGGTCGA,9.81 log2 normalized intensity
19,CTTATCAGCAGCTGGGGTGACTGATTGGAGGCCTAGGGAGATTAGAGTATCGGTCGA,0.845 log2 normalized intensity
20,AACATGGACTTTGTTGTTTGCCTCTGAAAAGCCTAGGGAGATTAGAGTATCGGTCGA,2.8 log2 normalized intensity
21,AGTTTGGTTTAAAGTTCAAGTCATAACTGGGCCTAGGGAGATTAGAGTATCGGTCGA,2.53 log2 normalized intensity
22,CATCTTTGAAGAGCACAGGGTCAGCAGATCGCCTAGGGAGATTAGAGTATCGGTCGA,1.59 log2 normalized intensity

row,Sequence,binding signal
1,CCTTGCCACCCACACTGCAGCAAAACTTTAGCCTAGGGAGATTAGAGTATCGGTCGA,-0.731 log2 normalized intensity
2,GGCGCCGCTCTGAGTGACCTTTCACCCGCGGCCTAGGGAGATTAGAGTATCGGTCGA,7.77 log2 normalized intensity
3,CCTCCTGCTTAGCGGCCTTCCCCTTTTTCTGCCTAGGGAGATTAGAGTATCGGTCGA,1.99 log2 normalized intensity
4,TTCAAATTCTTTGCCATGACCTTTGAAGCCGCCTAGGGAGATTAGAGTATCGGTCGA,7.52 log2 normalized intensity
5,CTCCCCTCCTCCAGATGGGCTCATGTAACAGCCTAGGGAGATTAGAGTATCGGTCGA,2.65 log2 normalized intensity
6,ATGCCCCATGGTAAGAACTACAGTTGACCTGCCTAGGGAGATTAGAGTATCGGTCGA,4.71 log2 normalized intensity
7,CTTTGACACAGGCGACCTTCGCTCGGCTCGGCCTAGGGAGATTAGAGTATCGGTCGA,4.27 log2 normalized intensity
8,ACTAAAGGTTAAACATGTACTCTGTACTCCGCCTAGGGAGATTAGAGTATCGGTCGA,3.43 log2 normalized intensity
9,CTGACAAGTATCTCGGTCAAACCTTTGACCGCCTAGGGAGATTAGAGTATCGGTCGA,6.35 log2 normalized intensity
10,GGTGGGCTGCTCCCAGTGCCCTTTGAACTCGCCTAGGGAGATTAGAGTATCGGTCGA,8.91 log2 normalized intensity
11,TATCTTGTGACCTTTGACTCATTATCCCCCGCCTAGGGAGATTAGAGTATCGGTCGA,7.09 log2 normalized intensity
12,TCTTTTGACCTTTGCCTCATTCTTATTGCCGCCTAGGGAGATTAGAGTATCGGTCGA,5.61 log2 normalized intensity
13,CACAGCTCGACCTTTGACCTTCGGCTTCCCGCCTAGGGAGATTAGAGTATCGGTCGA,9.06 log2 normalized intensity
14,GCCACGGTCAGCAATGTGGACTTTGTCCTGGCCTAGGGAGATTAGAGTATCGGTCGA,10.2 log2 normalized intensity
15,GCATGACCTCAACTCTCAGTTTGGCTCTTAGCCTAGGGAGATTAGAGTATCGGTCGA,0.116 log2 normalized intensity
16,CTGCGTAACTTACAGTGCACTTTGACCGCTGCCTAGGGAGATTAGAGTATCGGTCGA,7.74 log2 normalized intensity
17,GAACAAAGGTTGGTGTGAACCAGGGTTAAGGCCTAGGGAGATTAGAGTATCGGTCGA,1.59 log2 normalized intensity
18,AGGTTCCTCGCCTATGGTATGTATGGAATGGCCTAGGGAGATTAGAGTATCGGTCGA,2.2 log2 normalized intensity
19,GAGACAGCTCCACAGCTGGACTTTGGCTGCGCCTAGGGAGATTAGAGTATCGGTCGA,6.17 log2 normalized intensity
